About 83,000 compounds went through this panel and 20% of them were active in at least one assay; those are over-represented in the sample as a whole.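 Single-concentration screen, 48 h exposure, 96-well plates. Endpoint: percent growth. Below 10 = active.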 Calls of active or inactive are those of the source.
How the values were obtained:
Assay in all cases: NCI-60 one-dose screen, 48 h (100 = growth as untreated, 0 = no growth, -100 = all killed)
HOP-62 NSCLC = details: 10 µM unless noted
NCI-H460 lung = details: 10 µM unless noted
A549/ATCC NSCLC = details: 10 µM unless noted
786-0 renal = details: 10 µM unless noted
K-562 leukemia = details: 10 µM unless noted
MALME-3M melanoma = details: 10 µM unless noted
SF-295 CNS = details: 10 µM unless noted
SF-539 CNS = details: 10 µM unless noted
UACC-257 melanoma = details: 10 µM unless noted
SNB-75 CNS = details: 10 µM unless noted
UO-31 renal = details: 10 µM unless noted
CAKI-1 renal = details: 10 µM unless noted
A498 renal = details: 10 µM unless noted
HL-60(TB) leukemia = details: 10 µM unless noted
MOLT-4 leukemia = details: 10 µM
RPMI-8226 leukemia = details: 10 µM unless noted
OVCAR-4 ovarian = details: 10 µM unless noted
BT-549 breast = details: 10 µM
HCC-2998 colon = details: 10 µM unless noted
RXF 393 renal = details: 10 µM unless noted

Measured: growth

CCC[CH2][Sn]([CH2]CCC)([CH2]CCC)[O]C(=O)CC
active: HOP-62 NSCLC -88.9% | NCI-H460 lung -84.1% | A549/ATCC NSCLC -78.8% | 786-0 renal -94.5% | K-562 leukemia -30.2% | MALME-3M melanoma -75.8% | SF-295 CNS -81.4% | SF-539 CNS -85.1% | UACC-257 melanoma -94.2% | SNB-75 CNS -99.6% | UO-31 renal -90.4% | CAKI-1 renal -95.2% | A498 renal -96.4% | HL-60(TB) leukemia -1.98% | MOLT-4 leukemia 7.41% | RPMI-8226 leukemia -31% | OVCAR-4 ovarian -99.4% | BT-549 breast -98.5% | HCC-2998 colon -94.5%

C[C@]12CC[C@H](OC3OC(O)C(O)C(O)C3O)C=C1CCC1C2CC[C@]2(C)[C@@H](c3ccc(=O)oc3)CC[C@]12O (some centres not stated)
inactive: A549/ATCC NSCLC 102% | UACC-257 melanoma 112%
active: HOP-62 NSCLC -97.8% | NCI-H460 lung -80.1% | 786-0 renal -84.4% | K-562 leukemia -35.3% | MALME-3M melanoma -47.6% | RXF 393 renal -24.3% | SF-295 CNS -77.7% | SF-539 CNS -83.1% | SNB-75 CNS -53.2% | UO-31 renal -92.3% | CAKI-1 renal -62.6% | A498 renal -23.3% | HL-60(TB) leukemia -57.3% | MOLT-4 leukemia -39.3% | RPMI-8226 leukemia -20.5% | OVCAR-4 ovarian -41.9% | BT-549 breast -92.3% | HCC-2998 colon -90.4%

CCCCNCCc1ccccn1
inactive: HOP-62 NSCLC 107% | NCI-H460 lung 107% | A549/ATCC NSCLC 100% | 786-0 renal 97.6% | K-562 leukemia 90.4% | MALME-3M melanoma 101% | RXF 393 renal 113% | SF-295 CNS 100% | SF-539 CNS 109% | UACC-257 melanoma 94.5% | SNB-75 CNS 104% | UO-31 renal 88.4% | CAKI-1 renal 97% | A498 renal 95.5% | HL-60(TB) leukemia 99.1% | MOLT-4 leukemia 97.5% | RPMI-8226 leukemia 90.2% | OVCAR-4 ovarian 106% | BT-549 breast 98.2% | HCC-2998 colon 114%

CN=C(NN)NN
inactive: HOP-62 NSCLC 135% | NCI-H460 lung 111% | A549/ATCC NSCLC 96.2% | 786-0 renal 103% | K-562 leukemia 113% | MALME-3M melanoma 103% | RXF 393 renal 109% | SF-295 CNS 102% | SF-539 CNS 104% | UACC-257 melanoma 109% | SNB-75 CNS 98% | UO-31 renal 90.8% | CAKI-1 renal 88.9% | A498 renal 92.4% | HL-60(TB) leukemia 119% | MOLT-4 leukemia 102% | RPMI-8226 leukemia 91.6% | OVCAR-4 ovarian 117% | BT-549 breast 106% | HCC-2998 colon 103%

C[C@]12CC[C@H]3[C@@H](C[C@@H]4N=C(c5ccc(O)cc5)S[C@@]45C[C@H](O)CC[C@]35C)[C@@H]1CC[C@@H]2O
inactive: HOP-62 NSCLC 46.7% | NCI-H460 lung 41.9% | A549/ATCC NSCLC 52.1% | K-562 leukemia 13.9% | MALME-3M melanoma 72.4% | UACC-257 melanoma 66.2% | SNB-75 CNS 26.4% | CAKI-1 renal 61.3% | A498 renal 49.4% | HL-60(TB) leukemia 22.7% | OVCAR-4 ovarian 81.8% | BT-549 breast 59.3% | HCC-2998 colon 95.3%
active: 786-0 renal 8.35% | RXF 393 renal -46.3% | SF-295 CNS -36.2% | SF-539 CNS 8.02% | UO-31 renal 9.33% | MOLT-4 leukemia -23.2% | RPMI-8226 leukemia -36.9%

CCC(C)(C)O
inactive: NCI-H460 lung 104% | A549/ATCC NSCLC 108% | 786-0 renal 114% | MALME-3M melanoma 110% | RXF 393 renal 111% | SF-295 CNS 87.7% | SF-539 CNS 108% | UACC-257 melanoma 119% | SNB-75 CNS 92.1% | UO-31 renal 93.8% | CAKI-1 renal 93.6% | A498 renal 83.1% | HL-60(TB) leukemia 86.4% | MOLT-4 leukemia 121% | RPMI-8226 leukemia 106% | OVCAR-4 ovarian 111% | BT-549 breast 110% | HCC-2998 colon 112%
